LYPLA1 inh: LYPLA1 inhibitors, primary screen, counter-screen for PME1 inhibitor project, biochemical, fluorescence polarization, FP-Rh probe ABPP | Acyl-protein thioesterase 1 (Homo sapiens), O75608 | recombinant LYPLA1 | inhibition, % at 5.9 µM | 320,000 compounds, 0.16% hits | AID 2174, 2009;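 active = inhibition above the mean of all tested compounds plus 3 SD, set per campaign, cut at about 14% in these data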;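 note: inhibitors block serine hydrolase probe labeling of LYPLA1 so polarization falls; 0% = enzyme with DMSO and 100% = wells lacking LYPLA1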
EBNA-1 inhibitor: EBNA-1 DNA-binding inhibitors, primary screen, biochemical, fluorescence polarization; 300,000 compounds, 0.34% hits; inhibition, % at 14.8 µM; AID 1950, 2009; in the data active = inhibition above about 28%
LYPLA2 inh: LYPLA2 inhibitors, primary screen, counter-screen for PME1 inhibitor project, biochemical, fluorescence polarization, FP-Rh probe ABPP. recombinant LYPLA2. Acyl-protein thioesterase 2 (Homo sapiens), O95372. 320,000 compounds, 0.38% hits. AID 2177, 2009. inhibition, % at 5.9 µM;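 active = inhibition above the screen-wide mean plus 3 SD, limit set per campaign, cut at about 26% in these data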;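 note: 0% = LYPLA2 with DMSO and 100% = wells lacking LYPLA2 enzyme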
ZTA DNA inh: ZTA (EBV) inhibition in EBNA-1 counter-screen; ZTA-DNA binding, fluorescence polarization; inhibition, % at 11 µM; 320,000 compounds, 0.15% hits; AID 2234; in the data active = inhibition above about 33%
Target sequence (P03206 whole entry, looked up): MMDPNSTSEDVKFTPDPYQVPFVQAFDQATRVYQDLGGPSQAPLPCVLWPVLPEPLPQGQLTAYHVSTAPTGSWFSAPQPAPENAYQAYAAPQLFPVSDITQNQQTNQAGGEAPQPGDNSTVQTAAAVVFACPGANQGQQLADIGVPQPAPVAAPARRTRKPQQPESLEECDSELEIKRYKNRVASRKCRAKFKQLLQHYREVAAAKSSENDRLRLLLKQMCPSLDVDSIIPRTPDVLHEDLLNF
PAD4 FP inh: human PAD4 inhibitors, primary screen, biochemical, fluorescence polarization, 1536-well format; Protein-arginine deiminase type-4 (Homo sapiens), Q9UM07; 330,000 compounds, 0.41% hits; inhibition, % at 6.36 µM; recombinant PAD4, RCA probe fluorescence polarization;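 active = percent inhibition above a cutoff equal to the mean of all tested compounds plus 3 SD, cut at about 15% in these data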;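 note: 0% = PAD4 with RCA probe and DMSO and 100% = probe without PAD4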
GSTO1 inh: inhibitors of recombinant GSTO1, primary screen, counter-screen for RBBP9 inhibitor project, biochemical, fluorescence polarization; activity-based probe fluorescence polarization; AID 1974, 2009; Glutathione S-transferase omega-1 (Homo sapiens), P78417; 300,000 compounds, 1.1% hits; inhibition, % at 5.96 µM;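 active = inhibition above the campaign mean inhibition plus 3 SD, cut at about 35% in these data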;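 note: 0% = GSTO1-1 with DMSO and 100% = wells lacking GSTO1-1 enzyme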
Target sequence (P78417 whole entry, looked up): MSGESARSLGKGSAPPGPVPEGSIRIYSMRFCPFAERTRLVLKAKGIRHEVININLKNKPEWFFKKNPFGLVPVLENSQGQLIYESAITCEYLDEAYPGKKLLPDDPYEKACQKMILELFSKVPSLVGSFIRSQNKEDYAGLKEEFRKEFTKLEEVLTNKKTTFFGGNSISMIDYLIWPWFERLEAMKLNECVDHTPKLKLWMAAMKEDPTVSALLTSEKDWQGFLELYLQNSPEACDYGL
PAD4 FP conf: human PAD4 inhibitors, confirmation, biochemical, fluorescence polarization | 1,200 compounds, 28% hits | recombinant PAD4, RCA probe fluorescence polarization | inhibition, % at 6.36 µM | shares compounds with PAD4 FP inh;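 active = mean inhibition across replicates above the hit cutoff set by the earlier primary screen, cut at about 15% in these data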;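 note: inhibitors block active-site labeling by the probe so polarization falls; 0% = PAD4 with probe and DMSO and 100% = probe without PAD4 enzyme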
Numbers without * were called inactive; nt = not tested or not shown. A selection: hits, their analogues and other compounds. The true share with any hit is near 1.7%.

SMILES	LYPLA1 inh	EBNA-1 inhibitor	LYPLA2 inh	ZTA DNA inh	PAD4 FP inh	GSTO1 inh	PAD4 FP conf
Cc1ccc2sc(C)[n+](CCCS(=O)(=O)[O-])c2c1	-1	-2	-3	-3	17*	2	-2
Cc1ccc(C2(C)NC(=O)N(CC(=O)NC(=O)NC(C)(C)C)C2=O)cc1 (stereo not drawn)	0	6	-3	-3	16*	9	-6
O=[N+]([O-])c1c(Nc2ccc(O)cc2)cc(Cl)c2nonc12	5	7	19	-1	22*	5	11
CCc1nnc(N/N=C/c2c(F)cccc2Cl)n1N	0	-12	6	-17	37*	23	2
Cc1ccc2c(c1)N(CC(=O)NC1CCCC1)C(=O)c1cccnc1O2	2	-4	7	-2	2	2	nt
C=CCNC(=O)C(=O)NCC1CCCN1S(=O)(=O)c1cccs1 (stereo not drawn)	2	-4	10	-25	27*	5	10
Cc1ccc(C(=O)Nc2ccc3c(c2)C(=O)N(CC2CCCO2)C3=O)cc1 (stereo not drawn)	-1	-1	-3	-1	-4	-2	nt
NC(=Nc1ccc(N)cc1)C(N)=Nc1ccc(N)cc1	-5	1	0	-2	46*	13	-4
O=C(NCCCN1CCOCC1)c1ccc(Cl)cc1Cl	-1	-4	-7	-10	15*	2	1
c1ccc(Nc2cccc3c(Nc4ccccc4)cccc23)cc1	-2	1	0	5	-2	-5	nt
CS(=O)(=O)c1ccc(Cl)c(NC(=O)CSc2nc3ccccc3c(=O)n2Cc2ccco2)c1	2	1	4	7	2	10	nt
COc1cc2ccccc2cc1C(=O)NC1CCC(C)CC1 (stereo not drawn)	nt	nt	nt	nt	16*	nt	4
COc1ccc(Cl)cc1Nc1nc(C)nc2c1oc1ccccc12	0	6	-2	-2	15*	1	-15
O=C(O)c1cccc(S(=O)(=O)Nc2ccc3oc(=O)sc3c2)c1	-2	-1	-5	11	36*	16	13
CN(C)c1cc(-c2ccc(Cl)c(Cl)c2)oc(=O)c1Cl	-2	-1	3	-13	-1	8	nt
CCn1c(-c2cc(Br)cc(OC)c2O)nc2cc(S(=O)(=O)N(C)C)ccc21	-1	-6	-3	0	18*	-10	22*
Nc1nonc1-n1nnc(C(=O)N/N=C/c2cccnc2)c1CSC1=NCCS1	0	-8	-8	5	35*	-17	10
O=C(c1ccncc1)N1N=C(C2CC2)CC1(O)C(F)(F)F (stereo not drawn)	5	0	8	-2	24*	7	4
Cc1csc(NC(=O)CSc2ncnc3c2cnn3-c2ccccc2Cl)n1	1	-9	1	4	15*	-24	8
CCN(CC)S(=O)(=O)c1ccc(N=NC2=C(O)CCCC2=O)cc1	-4	-3	2	-8	168*	8	4
COC(=O)C1C(O)=C(C=Nc2ccc(N)cc2)C(=O)CC1(C)C (stereo not drawn)	4	-9	5	-4	47*	16	3
CC1CCCCC1NC(=O)NC(=O)COC(=O)c1nccnc1N (stereo not drawn)	nt	nt	nt	nt	-5	nt	nt
O=C(CSCc1ccccc1Cl)NCCSc1ccccn1	0	1	3	6	16*	7	1
c1ccc(OCCN2CCN(C(c3ccccc3)c3ccccc3)CC2)cc1	0	4	6	6	-1	0	nt
COc1ccc(Cl)cc1NC(=O)CN(C)CC(=O)Nc1c(C)n(C)n(-c2ccccc2)c1=O	3	nt	3	-7	-1	nt	nt
SMILES	LYPLA1 inh	EBNA-1 inhibitor	LYPLA2 inh	ZTA DNA inh	PAD4 FP inh	GSTO1 inh	PAD4 FP conf
CCCC(=O)N(Cc1cc(=O)[nH]c2ccccc12)c1ccccc1C	-3	12	-1	-5	15*	-3	17*
CCN1C=C(Cc2ccc(F)cc2)C2=C(C1)C(c1ccc(F)cc1)C(C#N)=C(N)O2 (stereo not drawn)	2	4	1	-8	24*	2	14
CC(C)(C)OC(=O)NCCCCC1=CC2=CC(=O)C(C)(O)C(=O)C2=CO1 (stereo not drawn)	-4	7	-4	2	-5	4	nt
COc1ccccc1NC(=O)C(C)OC(=O)C1CCN(S(=O)(=O)c2ccc(C)c(C)c2)CC1 (stereo not drawn)	4	5	6	-5	2	-2	nt
COc1cccc2cc(C(=O)NCCc3ccccc3)oc12	5	0	9	-6	17*	-3	14
Cc1cc(=O)oc2cc(OCCSCCN3CCCC3)ccc12	2	12	4	8	1	11	nt
O=C(c1ccc(-c2ccccc2)cc1)N1CCN(c2ccccc2)CC1	0	-2	22	6	-1	2	nt
COc1ccccc1N1CCN(C(=O)CCN2C(=O)c3cccc4cccc(c34)C2=O)CC1	1	1	0	-8	0	2	nt
Cc1ccc(C(=O)N2CC(C)CC(C)C2)cc1NC1=NC2CS(=O)(=O)CC2S1 (stereo not drawn)	-3	-8	-2	15	-1	2	nt
CCOC(=O)c1cc(S(=O)(=O)Nc2ccc(OC)cc2OC)cn1C	0	-1	-1	5	31*	-5	-3
CCOC(=O)C1(C)C=C(Nc2ccc(O)cc2)C(=O)N1c1ccc(O)cc1 (stereo not drawn)	5	-15	16	-21	85*	89*	6
O=C(O)CSc1nnc(-c2ccc(Cl)cc2Cl)n1-c1ccc(Cl)cc1	-1	-4	8	-2	6	3	nt
C[C@H](CO)N1C[C@H](C)[C@@H](CN(C)C(=O)Nc2ccc(C(F)(F)F)cc2)Oc2ccc(NS(=O)(=O)c3ccccc3)cc2C1=O	nt	nt	nt	nt	0	nt	nt
CCN(CC)CCN(C(=O)c1ccc2ncsc2c1)c1nc2cc3c(cc2s1)OCO3	-4	-1	-3	4	22*	-3	5
O=c1oc2ccc(NS(=O)(=O)c3cccc4cccnc34)cc2s1	-4	-3	2	-6	36*	31	23*
CN(CC(=O)Nc1ccccc1C(F)(F)F)C(=O)c1ccc(-c2ccc(Cl)cc2)o1	-2	2	4	3	-2	0	nt

Bioassay records from PubChem BioAssay.
